# Measured values as given in publication PMC4336329 (PLoS ONE, 2015).
# The campaign covered roughly 310,000 compounds. About 14,000 (4.5%) showed an effect of 50% or more. The effect is printed as a negative number. What follows is part of a selection rich in strong results, with near analogues and random picks from the rest.
# Biological target: human ether-à-go-go-related gene (hERG) potassium channel (human, UniProt Q12809)
# Assay: primary screen, population patch clamp on CHO cells stably expressing hERG; higher = less effect of the substance
# 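Also: peak tail current of the secondary pulse compared with the same well before compound.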
# Chain of human ether-à-go-go-related gene (hERG) potassium channel (Q12809 whole entry, looked up): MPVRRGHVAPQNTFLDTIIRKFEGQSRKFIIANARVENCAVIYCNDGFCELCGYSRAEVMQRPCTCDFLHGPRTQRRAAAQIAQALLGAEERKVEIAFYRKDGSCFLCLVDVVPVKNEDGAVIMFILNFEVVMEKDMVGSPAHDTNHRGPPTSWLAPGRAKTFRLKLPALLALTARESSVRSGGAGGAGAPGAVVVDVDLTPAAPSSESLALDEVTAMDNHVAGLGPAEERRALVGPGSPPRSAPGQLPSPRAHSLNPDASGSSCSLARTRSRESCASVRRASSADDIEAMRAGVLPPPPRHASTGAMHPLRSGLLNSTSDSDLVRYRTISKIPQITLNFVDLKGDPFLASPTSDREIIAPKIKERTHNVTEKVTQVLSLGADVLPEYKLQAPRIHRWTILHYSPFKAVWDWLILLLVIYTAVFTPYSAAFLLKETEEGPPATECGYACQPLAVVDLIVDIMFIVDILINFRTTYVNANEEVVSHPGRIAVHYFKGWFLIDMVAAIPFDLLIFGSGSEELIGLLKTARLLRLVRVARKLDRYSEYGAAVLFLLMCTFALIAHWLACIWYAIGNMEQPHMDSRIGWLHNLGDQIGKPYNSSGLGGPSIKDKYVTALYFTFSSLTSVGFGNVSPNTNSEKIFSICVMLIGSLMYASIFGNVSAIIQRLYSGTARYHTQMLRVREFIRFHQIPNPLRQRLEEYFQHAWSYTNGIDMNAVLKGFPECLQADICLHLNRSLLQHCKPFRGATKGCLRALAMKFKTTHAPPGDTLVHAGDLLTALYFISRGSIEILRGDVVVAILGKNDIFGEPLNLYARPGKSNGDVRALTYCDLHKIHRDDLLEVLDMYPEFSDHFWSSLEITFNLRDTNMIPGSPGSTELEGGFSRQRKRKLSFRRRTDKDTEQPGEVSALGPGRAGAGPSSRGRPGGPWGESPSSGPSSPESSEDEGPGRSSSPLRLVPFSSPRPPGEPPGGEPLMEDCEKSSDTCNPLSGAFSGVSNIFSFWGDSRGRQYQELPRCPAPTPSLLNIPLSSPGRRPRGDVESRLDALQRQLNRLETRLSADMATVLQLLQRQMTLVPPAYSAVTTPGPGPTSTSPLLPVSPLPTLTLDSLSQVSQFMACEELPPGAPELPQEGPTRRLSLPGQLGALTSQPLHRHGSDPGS
row,SMILES,"hERG current change (%, negative = inhibition) at 10uM [%]"
1,O=C(O)c1ccc(Nc2nc3c(s2)CCCC3)cc1,-81.3
2,Cc1cc(C)cc(C(=O)NC(CC(N)=O)c2ccc(NC3CCCCCCC3)c([N+](=O)[O-])c2)c1 (centres unmarked),1.06
3,Cc1nn(CC(=O)Nc2ccccn2)c(C)c1Br,15.3
4,CCN1CCc2nc(N)oc2CC1.Cl,1.67
5,CC(=O)N1CCC(N(CCN2CCOCC2)C(=S)Nc2c(C)cccc2C)CC1,8.51
6,CCOc1ccccc1NS(=O)(=O)c1cc2c3c(c1)C(C)C(=O)N3CCC2 (centres unmarked),5.26
7,O=C(Cn1nnc(-c2ccc(Cl)cc2)n1)N1CCN(C(=O)c2ccco2)CC1,-65
8,COc1ccccc1/C=C1/C(=O)N(c2ccc([N+](=O)[O-])cc2)N=C1C,12.7
9,Cc1cccc(OCC(=O)Nc2ccc3c(c2)nc(CN2CCCCC2)n3C)c1.Cl,-25.3
10,COc1cc(NC(=O)CSc2nnc3n2C(C)(C)Cc2ccccc2-3)cc(OC)c1,10
11,C=CCn1c(SCn2nnc3ccccc3c2=O)nnc1-c1ccc(F)cc1,-28.9
12,c1ccc2[nH]c(CCCc3nc4ccccc4[nH]3)nc2c1,-7.32
13,COc1ccc(N2CCN(S(=O)(=O)c3ccc4c(c3)CCCC4)CC2)c([N+](=O)[O-])c1,6.51
14,COc1ccc(C(C(=O)NC2CCCCC2)N(C(=O)c2ccccn2)c2cccnc2)cc1 (centres unmarked),22.4
15,Cl.O=C(CNCC1CCCCC1)Nc1ccc(OC(F)(F)F)cc1,-62.4
16,O=C(Nc1ccccc1)c1cc([N+](=O)[O-])ccc1N1CCNCC1,-37.8
17,CC(Oc1ccc(Br)cc1Br)C(=O)NC1CCCC1 (centres unmarked),16.2
18,CCN(C(=O)COC(=O)c1cc(-c2ccccc2)nc2c1c(C)nn2-c1ccccc1)C1CCS(=O)(=O)C1 (centres unmarked),21.5
19,CN1CCCN(C(=O)c2cc(-c3cccc4ccccc34)nc3ccccc23)CC1.Cl,-59.4
20,Br.CCc1ccc(OCC(=O)NN2Cc3ccccc3C2=N)cc1,-38.8
21,O=[N+]([O-])c1ccc(Oc2ccc(/C=N/O)cc2)nc1,0.3

row,SMILES,"hERG current change (%, negative = inhibition) at 10uM [%]"
1,CC(C)CCNC(=O)c1csc2c1CCCCC2,2.04
2,COc1ccc(O)c(CN2CCCC(N3CCc4ccccc4C3)C2)c1 (centres unmarked),-46.6
3,CC(C)CC(=O)NC(=S)Nc1sc2c(c1C(N)=O)CCC2,15.7
4,CN(C)CCn1c2c(c(SCC(=O)Nc3ccc4c(c3)OCCO4)nc1=O)CCCC2,-14.8
5,C=CCn1c(SCc2ccccc2)nnc1-c1cccnc1,-20.5
6,CCOC(=O)C1CCN(C(=O)c2cc3c(C)cc(C)cc3[nH]2)CC1,-15.2
7,Cc1csc(NC(=O)c2ccc3c(=O)n4c(nc3c2)CCCCC4)n1,-80.3
8,CCOC(=O)N1CCN(C(=O)c2cccn3c(=O)c4cc(Cl)ccc4nc23)CC1,-65.7
9,CCCCN(C)CCNC(=O)CN1C(=O)CSc2ccc(S(=O)(=O)N3CCOCC3)cc21,2.2
10,O=C(Nc1ccc(N2CCOCC2)cc1)c1cccc(S(=O)(=O)N2CCC(Cc3ccccc3)CC2)c1,2.84
11,COc1ccc(-c2nsc3c(N4CCN(C(=O)c5ccco5)CC4)ncnc23)cc1,10.9
12,O=C(COC(=O)/C=C/c1ccc(S(=O)(=O)N2CCOCC2)cc1)NC1CCCCCCC1,32.2
13,CCCCC(=O)NC(c1ccccc1Cl)c1ccc2cccnc2c1O (centres unmarked),15.2
14,COCCNC(=O)CCC1CCN(Cc2ccc(-c3ccccc3)cc2)CC1,-63.6
15,COc1cc2[nH]c(=O)n(CCCCCC(=O)N3CC=C(c4ccccc4)CC3)c(=O)c2cc1OC,-20
16,COc1ccc(-n2c(/C=C/c3ccc(O)cc3)nc3ccccc3c2=O)cc1,-21.6
17,O=C(NCc1cccc(C(F)(F)F)c1)C1CCCN(c2cnccn2)C1 (centres unmarked),-61
18,Cc1cc(Cl)c2oc(C(=O)N(C)CCCCN3CCOCC3)c(C)c2c1,-46
19,Cc1nc2ncnn2c(N2CCN(S(=O)(=O)c3ccc(Br)cc3)CC2)c1C,-20.7
20,COc1ccc(NC(=O)N2CCC(n3cnc4ccccc43)CC2)cc1,-28.5
21,CC(C)(C)OC(=O)NCCCCCc1nnc(SCC(=O)Nc2cccc(Cl)c2)o1,-50.7

row,SMILES,"hERG current change (%, negative = inhibition) at 10uM [%]"
1,CCCNC(=O)C(Cc1cccc(Cl)c1)NC(=O)c1ccc(C#N)cc1 (centres unmarked),-11
2,O=C(COc1ccc(Cl)cc1)NCCCNC(=O)c1ccncc1,-36.1
3,Cc1ccc(CCN2C(Nc3ccccc3)=NC[C@@H]2C)cc1,-35.9
4,CCN1CCN(c2ccc(S(=O)(=O)N3CCCCC3)cc2NC(=O)c2cccc(C)c2[N+](=O)[O-])CC1,-28.8
5,Cc1ccc(C)c(NC(=O)COC(=O)CCCN=C2NS(=O)(=O)c3ccccc32)c1,4.55
6,Cc1ccc(C(=O)N/C(=C\c2ccc(F)cc2)C(=O)NCc2ccncc2)cc1,-75.9
7,Cn1nnnc1SCC(=O)Nc1ccccc1C(=O)NC1CC1,7.04
8,COC(=O)c1ccc(NC(=O)CN2CCN(S(=O)(=O)c3ccc(Br)cc3)CC2)cc1,-31.4
9,O=C(CN1CCN(CC(=O)Nc2ccccc2F)CC1)Nc1ccc2c(c1)OCCO2,-71.2
10,OC(C#Cc1ccccn1)c1cccs1 (centres unmarked),3.9
11,Cc1cc(S(=O)(=O)Nc2ccc(C(=O)NCC3(N(C)C)CCCCC3)cc2)ccc1F,-49.2
12,CC(=O)c1ccc(-c2ccccc2OC(F)(F)F)o1,-10.7
13,CCn1c(Cc2ccccc2)nnc1SCC(=O)Nc1nc(C)c(C)s1,9.3
14,O=C(NCCCN1CCCC1=O)c1ccc2c(=O)n(Cc3ccco3)c(=S)[nH]c2c1,-17.8
15,Cc1cc[n+](CC(=O)c2cccc([N+](=O)[O-])c2)c2ccccc12.[Br-],-58.8
16,CCN(C(=O)C(C)N1C(=O)/C(=C/c2cccs2)SC1=S)C1CCS(=O)(=O)C1 (centres unmarked),-27.3
17,COc1ccccc1C(=O)NC(CCSC)C(=O)N1CCN(C/C=C/c2ccccc2)CC1 (centres unmarked),-109
18,O=S(=O)(c1ccc(C(F)(F)F)cc1)N1CCCN(c2ccc(C(F)(F)F)cn2)CC1,5.3
19,COc1ccc(Cn2c(=O)[nH]c3cc(C(=O)N4CCN(c5ccc(OC)cc5)CC4)ccc3c2=O)cc1,10.1
20,CC(NC(=O)c1cccc(Br)c1)c1ccccc1 (centres unmarked),-2.43
21,CCOCc1[nH]c(=S)[nH]c(=O)c1Cc1ccc(OCC)cc1,9.49

row,SMILES,"hERG current change (%, negative = inhibition) at 10uM [%]"
1,Cc1ccc(N2CC(C(=O)OCC(=O)C(C)(C)C)CC2=O)cc1 (centres unmarked),-4.69
2,CCC(=O)Nc1cc(C(F)(F)F)ccc1N1CCOCC1,1.09
3,Nc1cc2ccccc2oc1=O,8.37
4,OC1CCC(Nc2ncnc3sccc23)CC1 (centres unmarked),13.2
5,Cc1ccccc1-c1nc(CN2CCC(C(=O)NCc3cccnc3)CC2)c(C)o1,-32.8
6,O=C(COC(=O)CCNS(=O)(=O)c1ccc2c(c1)OCCO2)NC1CCCc2ccccc21 (centres unmarked),-0.954
7,CC1N(C)c2cc(NC(=O)c3ccco3)ccc2C1(C)C (centres unmarked),-13.9
8,COc1ccc(Cl)cc1NS(=O)(=O)c1cn(C)nc1C,7.1
9,CNc1nc(-c2ccc(OC)cc2)c(-c2ccc(OC)cc2)s1,-12.7
10,COc1cc2c(cc1OC)-c1c(OC)c(OC)c(OC)c3ccnc(c13)C2=O,-53.8
11,Cc1cc(C)cc(-n2ncc3c2CCCC3NC(=O)c2cc(C)[nH]n2)c1 (centres unmarked),-67.5
12,Cc1ccc(C(=O)NNC(=O)/C=C\C(=O)O)cc1,6.41
13,Br.C=CCn1c(=N)n(CC(=O)c2ccc(OC)cc2)c2ccccc21,-43.7
14,CCCCN(C)Cc1c(C(=O)N2CCc3ccccc3C2)nc2ccc(Cl)cn12,-50.1
15,O=C(Nc1sc2c(c1C(=O)N1CCOCC1)CCCCC2)c1cccnc1,17
16,O=C(Nc1ccncc1)c1cccn(Cc2ccccc2)c1=O,-55.8
17,CCCCOC(=O)NS(=O)(=O)c1sc(CC(C)C)cc1-c1ccc(Cn2c(CC)nc3c(C)cc(C)nc32)cc1,5.9
18,O=C1CCC(C(=O)OCC(=O)N2N=C3/C(=C/c4ccccc4)CCCC3C2c2ccccc2)N1 (centres unmarked),-70.3
19,CCOC(=O)N1CCN(Cc2nc3cc(NC(=O)CC)ccc3n2CC)CC1,9.4
20,CCCn1c2ccc(F)cc2c2nnc(SCCN3CCOCC3)nc21,-35.8
